Ins promoter up: insulin promoter activators in MIN6 cells, imaging, high-content screening, mouse beta cells | MIN6 insulin promoter-GFP reporter; hits give high values | z-score at 5 µM | 190,000 compounds, 0.3% hits | AID 1625, 2009;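 active = z-score above 3 at 5 µM with at least 500 cells counted in the well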
Autophagy HCS: autophagy modulators in MEF cells, primary screen, imaging, high-content, MEF GFP-LC3; MEF GFP-LC3 puncta imaging; test concentration mostly 10 µM; calls only at 10 µM (by protocol); 190,000 compounds, 0.98% hits;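 active = percentage of spot-positive cells more than 3 SD above its plate mean, without a fluorescence outlier flag or 80% toxicity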;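 note: spot-positive cell cutoff set from DMSO-treated cells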
bCat KO growth: primary screen for growth suppressors in beta-catenin knockout HCT116 cells (colon tumor, human); HCT116 beta-catenin knockout viability, CellTiter-Glo, 60 h; hits give low values; viability, % at 10 µM; 140,000 compounds, 1.5% hits; AID 818, 2007;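 active = viability at or under a set limit, the compound median less 4 SD, cut at about 6% in these data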;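 note: 0% = Hyamine 1622 control at 20 µM and 100% = untreated cell control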
HCT116 PTEN-null: growth suppression of PTEN-null HCT116, primary screen, cell-based, CellTiter-Glo. HCT116 PTEN-null viability, 60 h; hits give low values. viability, % at 10 µM. 140,000 compounds, 1.2% hits. AID 827, 2007;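 active = viability at or below a set limit, 4 SD under the median of all tested compounds, cut at about 3.7% in these data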;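 note: PTEN knockout HCT116 line with beta catenin targeted HCT116 as companion control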
INS promoter inh: inhibitors of insulin promoter-driven GFP, primary screen, imaging, TRM-6 cells (human fetal islet line), eGFP reporter, cell count. reporter expression induced with tamoxifen. inhibition, % at 2 µM. 130,000 compounds, 0.9% hits. AID 1273, 2008;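 active = inhibition above the mean plus 3 SD, with well images judged a real hit on visual review, cut at about 60% in these data, passing the limit was not always enough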
Lmaj promast: Leishmania major promastigote growth inhibition, primary screen; Leishmania major promastigotes, resazurin fluorescence viability; inhibition, % at 10 µM; 200,000 compounds, 9% hits; in the data active = inhibition above about 50%;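 note: promastigotes grown with compound for 44 hours at 28 °C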
* marks the source's active call; other numbers are inactive results; i = inactive; ? = inconclusive; nt = no result given; + = active, no number. Only some compounds are listed: those with a hit (about 9.6% of all), similar ones and a draw of the others.

SMILES | Ins promoter up | Autophagy HCS | bCat KO growth | HCT116 PTEN-null | INS promoter inh | Lmaj promast
N/C(Cc1ccc(Cl)c(Cl)c1)=N\OC(=O)c1cccs1 | 1.54 | i | 77.4 | 76.0 | 11.4 | -5.8
COCCn1c(-c2ccc(Cl)cc2Cl)nc2c(c(=O)c3ccccc3n2C)c1=O | -0.36 | + | 76.3 | 82.6 | -43.8 | 44.0
CCN(CC)c1ccc(/C=N/Nc2ccc(C)cc2)c(O)c1 | -0.9 | i | 82.7 | 94.1 | -29.6 | -2.4
CCN(CC)S(=O)(=O)c1ccc(N2CCCC2)c(C(=O)Nc2ccc(OC)c(Cl)c2)c1 | 0.74 | i | 94.0 | 90.2 | 0.0 | 91.0*
O=C(O)CC12CSc3[nH]c(=O)sc3C1c1ccccc1OC2=O (configuration not stated) | 3.25* | i | 104.0 | 103.3 | nt | -5.7
COc1ccc(NC(=O)CN2CCN(C3c4ccccc4-c4ccccc43)CC2)c(OC)c1 | -1.52 | i | 67.2 | 69.5 | -64.3 | 44.0
CCN(CC)CCN(Cc1cc2cc(C)c(C)cc2[nH]c1=O)C(=S)NCc1ccco1 | -0.71 | i | nt | nt | -86.7 | 60.0*
Cc1cc2ccccc2nc1Br | -0.06 | i | 96.5 | 95.5 | 10.0 | -3.4
Cn1c(=NC(=O)CCl)sc2ccccc21 | -0.17 | ? | 5.1* | 4.7 | -185.7 | 83.7*
Cc1oc(-c2cccs2)nc1CN1CCC(CO)(CCOc2ccccc2)CC1 | -0.34 | i | nt | nt | nt | 73.3*
Cc1cc(C)c(NC(=O)COc2ccccc2C(=O)Nc2ccc3c(c2)oc2ccccc23)c(C)c1 | -0.92 | + | 67.5 | 47.5 | -36.1 | 12.2
COc1ccc(C(=O)N2CCC(N3CCN(c4ccccc4)CC3)CC2)cc1 | nt | i | 82.6 | 83.9 | nt | 90.7*
COc1ccccc1N(CC(=O)NCC1CCCO1)C(=O)CNS(=O)(=O)c1ccccc1 (configuration not stated) | 0.07 | nt | nt | nt | nt | nt
CN1C(=S)SC(C)(C)C1N(O)C(=O)Nc1ccc(Cl)cc1 (configuration not stated) | 0.78 | i | nt | nt | nt | 4.2
Cc1cc(C)c(C#N)c(SCC(=O)c2ccc(Cl)cc2Cl)n1 | 0.17 | i | 61.9 | 42.6 | 68.6 | 100.0*
Cc1ccc(C(=O)/C=C/c2ccccc2)o1 | -0.31 | i | 5.9* | 9.8 | -26.7 | 82.6*
Cc1nc(C(=O)Nc2ccccc2Cl)cc2c1[nH]c1ccccc12 | 0.14 | i | 13.9 | 6.2 | nt | 41.4
O=C(c1ccc(F)cc1)N1CCN(c2ccc([N+](=O)[O-])c(N3CCOCC3)c2)CC1 | 0.64 | i | 83.4 | 91.5 | -10.3 | 57.2*
CCN1CCN(c2nc(-c3ccccn3)nc3ccccc23)CC1 | -0.51 | i | 10.9 | 10.7 | -42.1 | 17.2
Cc1cc(C)c2nc(NCCCNC(=S)NCCCN(C)C)c(C#N)cc2c1 | -2.25 | i | nt | nt | nt | 100.5*
N#Cc1nc(-c2ccc(OCc3ccccc3)cc2)oc1NCCCn1ccnc1 | -1.95 | i | 67.0 | 43.8 | -21.4 | 52.3*
COc1ccc(-c2cc3ccccc3n2CC(O)Cn2nc(C)cc2C)cc1 (configuration not stated) | -0.24 | i | 39.6 | 34.8 | -15.6 | 11.0
CCCCOC(=O)c1ccc(NC(=O)CSCc2n[nH]c(=O)[nH]2)cc1 | 0.06 | i | 92.1 | 97.9 | 13.9 | -4.2
C/C(Nc1cccc(F)c1)=C(/C#N)C(N)=O | nt | i | 98.9 | 89.1 | 48.0 | 0.9
Cc1c(Cc2ccccc2)sc(NC(=O)/C=C/c2cccc3ccccc23)c1C(N)=O | -0.39 | + | 42.9 | 45.4 | nt | -3.9
SMILES | Ins promoter up | Autophagy HCS | bCat KO growth | HCT116 PTEN-null | INS promoter inh | Lmaj promast
CCc1ccccc1S(=O)(=O)Cc1ccc(C(=O)N2CCN(c3ccccc3OC)CC2)o1 | 0.57 | + | 29.1 | 33.6 | nt | 21.0
COc1cccc(-c2cc(C(F)(F)F)nc(-n3ccc([N+](=O)[O-])n3)n2)c1 | -1.2 | i | nt | nt | nt | 21.0
CCOC(=O)c1[nH]c(C)c(C(=O)NC2CCCCCC2)c1C | nt | i | 87.4 | 88.3 | 51.4 | 2.5
O=C(OCc1ccccc1Cl)c1ccccc1C(=O)c1ccccc1 | -0.28 | i | 83.3 | 91.2 | -9.7 | 18.6
COc1ccc(C2=NOC(C(=O)Nc3cc(Br)ccc3O)C2)cc1OC (configuration not stated) | 0.68 | i | 100.1 | 95.7 | 74.4* | 8.4
COC1(C)CC2C(CC1OC(=O)c1cc([N+](=O)[O-])cc([N+](=O)[O-])c1)C2(C)C (configuration not stated) | nt | i | 87.2 | 79.3 | nt | 100.3*
O=C(/C=C/c1ccccc1Cl)NCCc1ccc(F)cc1 | 0.65 | i | 93.1 | 91.0 | -2.6 | 38.9
O=C(CCl)Nc1nc(-c2ccco2)c(-c2ccco2)s1 | -0.12 | i | 92.0 | 79.2 | 34.6 | 69.0*
COc1ccc(CCNC(=O)CCCCCN2C(=O)c3ccccc3C2=O)cc1OC | -0.18 | i | 89.8 | 89.8 | -36.0 | -5.0
CC(=O)Nc1ccc(S(=O)(=O)N(C)c2ccccc2)cc1 | -0.15 | i | 84.2 | 85.7 | -25.0 | 0.7
O=C(NCc1ccco1)c1cc(-c2ccccc2)c(N2CCOCC2)s1 | -0.35 | i | 79.5 | 78.0 | nt | 1.7
CC(C)c1ccc(CNC(=O)CCc2ccccc2)cc1 | 0.52 | i | nt | nt | nt | -4.2
Cc1ccn2cc(-c3ccc(NS(=O)(=O)c4ccccc4)cc3)nc2c1 | -0.69 | i | 90.9 | 94.5 | -7.1 | 91.6*
Oc1ccc(Cl)cc1N=Cc1sc2ccccc2c1Cl | nt | i | nt | nt | -20.0 | -2.0
Cn1c(=O)c(C(=O)COC(=O)c2cc(-c3ccccc3)nc3ccccc23)c(N)n(Cc2ccccc2)c1=O | -0.56 | i | 74.8 | 75.0 | -47.6 | 100.1*
COc1cccc(/C=C/C(=O)c2c(O)cc(C)oc2=O)c1O | -0.67 | i | 53.6 | 62.4 | -26.0 | 96.6*
Cc1ccc(Nc2nc(CSc3nnc(-c4ccc(F)cc4)n3C)cs2)cc1 | -0.39 | i | 75.4 | 69.7 | -39.5 | 80.7*
COc1cccc(OC)c1OCCOc1ccc(C(=O)c2ccccc2)cc1 | -0.06 | i | 85.3 | 77.3 | 10.0 | 33.4
COc1ccc(NC(=S)N2CCCC(c3nc4ccc(C)cc4[nH]3)C2)cc1 (configuration not stated) | -0.21 | i | nt | nt | nt | 94.2*
Oc1ccc2ccccc2c1C=NC1CCCCC1 | 0.47 | i | nt | nt | nt | 62.1*
Clc1ccc(-c2nc(Cc3ccccc3)no2)cc1 | 0.82 | i | 92.6 | 85.5 | -83.9 | -1.7
CC[n+]1c(/C=C(\C)SC)sc2ccccc21 | nt | i | 77.6 | 71.5 | -20.8 | 65.0*
CCOC(=O)c1sc2nc(CC(=O)OC)nc(N3CCN(c4ccc(OC)cc4)CC3)c2c1C | nt | i | 48.2 | 58.2 | 16.7 | 21.1
CCOc1c(Br)cc(CNC2CCCCCCC2)cc1OC | -1.15 | i | nt | nt | nt | 59.9*
COc1cc(CN2CCCC(CO)(Cc3ccccc3C)C2)cc2c1OCO2 (configuration not stated) | -0.51 | i | nt | nt | nt | 69.0*
O=C(N/N=C\c1cc(Br)cs1)C1COc2ccccc2O1 (configuration not stated) | -0.77 | i | 31.4 | 36.8 | 42.1 | 52.9*
COc1ccc(NS(=O)(=O)c2cc(NC(=O)c3cnccn3)ccc2OC)cc1Br | -0.25 | i | nt | nt | nt | 94.9*
CCn1nnc(NC(=S)NC(=O)c2ccc(-c3cccc(Cl)c3)o2)n1 | 0.25 | nt | nt | nt | nt | nt

Source: PubChem (several laboratories)
